# RORg inh = inhibitors of mouse ROR gamma transcriptional activity; Drosophila S2 Gal4-RORgamma UAS-luciferase reporter, 20 h; Potency, µM (doses to about 53.6 µM), usual class: inhibitors; 5.4% of 310,000 active; further: nearly all actives have a fitted effect of over 60% in size
# Target sequence (P51450 whole entry, looked up, the tested form may be a part): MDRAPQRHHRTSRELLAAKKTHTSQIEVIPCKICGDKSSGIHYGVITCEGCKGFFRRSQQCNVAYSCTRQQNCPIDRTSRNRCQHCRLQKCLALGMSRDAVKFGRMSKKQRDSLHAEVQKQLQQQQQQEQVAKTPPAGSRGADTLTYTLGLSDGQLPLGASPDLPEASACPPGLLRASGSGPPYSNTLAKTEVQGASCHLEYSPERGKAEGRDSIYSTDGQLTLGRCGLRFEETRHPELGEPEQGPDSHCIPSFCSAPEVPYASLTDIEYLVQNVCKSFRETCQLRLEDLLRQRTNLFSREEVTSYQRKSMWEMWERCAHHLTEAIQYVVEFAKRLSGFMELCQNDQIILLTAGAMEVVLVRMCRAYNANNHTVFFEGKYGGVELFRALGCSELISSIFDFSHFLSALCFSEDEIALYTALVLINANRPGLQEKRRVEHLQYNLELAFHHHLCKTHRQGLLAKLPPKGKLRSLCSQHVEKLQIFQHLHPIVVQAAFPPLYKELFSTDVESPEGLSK
#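 Luciferase reporter read in Schneider cells carrying Gal4-RORγ (mouse) and UAS-Photinus luciferase; cells given compound 1 h before 700 uM copper sulfate induction, then incubated 20 h at ambient temperature.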
# PINK1 expr mod = PINK1 expression modulation; 0.2% of 410,000 active; Potency, µM (doses to about 76.6 µM), usual class: activators; AID 624263; PINK1 immunofluorescence, high-content cytometry, 24 h; active means well fitted activation curve with a large enough effect; inconclusive means small, poorly fitted or top-dose-only effect; cell line not stated here; further: nearly all actives have a fitted effect of over 65% in size
#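 Readout is PINK1 immunofluorescence, quantified alongside mitochondrial, cell and nuclear markers by laser-scanning microplate cytometry. Cells from a stable line were exposed to compound titrations (5 concentrations) for 24 hours, with CCCP controls.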
# ClpP mod = qHTS Assay for Activators of ClpP; purified B. subtilis ClpP, FRET peptide cleavage, 20 min; ATP-dependent Clp protease proteolytic subunit (Bacillus subtilis (strain 168)), P80244; AID 651965, 2013; Potency, µM (highest dose often 57.5 µM); 1.9% of 340,000 active; active means well fitted falling curve with a large enough effect; inconclusive means small, poorly fitted or top-dose-only effect; inactive means no such curve, though single readings can be large or run the other way; further: the source files actives as falling curves though it sought activators and does not explain the sign; nearly all actives have a fitted effect of over 65% in size
# Target sequence (P80244 whole entry, looked up): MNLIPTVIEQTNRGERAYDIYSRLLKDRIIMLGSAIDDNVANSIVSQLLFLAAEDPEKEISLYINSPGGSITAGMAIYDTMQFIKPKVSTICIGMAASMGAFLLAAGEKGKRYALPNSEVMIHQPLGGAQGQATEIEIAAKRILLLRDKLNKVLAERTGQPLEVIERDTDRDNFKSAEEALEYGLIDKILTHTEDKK
#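 ClpP 10 microg/mL final, pH 8 Tris/KCl buffer with BSA, glycerol, Tween-20; compound pinned in; FRET-FV substrate; RT 20 min; Ex320/Em430; ΔFRET vs ADEP 5.8 microM, DMSO, no enzyme.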
# Sfp inh = inhibitors of Bacillus subtilis Sfp phosphopantetheinyl transferase; Q9F4F7; Biochemical Sfp PPTase activity, qHTS; Potency, µM, usual class: inhibitors; 3.5% of 310,000 active; AID 1490;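 further: the enzyme is Sfp with the accession as filed and its product quenches rhodamine fluorescence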
#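 Reaction rates are the 30-min fluorescence difference (ex 525, em 598 nm) in wells containing 15 nM Sfp, 5 uM rhodamine-CoA and 12.5 uM BHQ-2-YbbR at pH 7.6 with 10 mM MgCl2.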
# Gal4-VP16 FLuc = inhibits Gal4-VP16 luciferase reporter, ROR gamma counter-screen; 3.5% of 310,000 active; AID 2546; Potency, µM (series often up to 53.6 µM), hits mostly inhibitors; Drosophila S2 Gal4-VP16 UAS-luciferase, luminescence, 20 h;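 further: Gal4-VP16 expression switched on by copper sulfate through the metallothionein promoter; nearly all actives have a fitted effect of over 50% in size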
# Epigenetic derep = regulators of epigenetic silencing causing reporter derepression in mouse cells; murine LDR cells, GFP reporter derepression, 30 h; Potency, µM (series often up to 53.9 µM), hits mostly activators; 0.2% of 280,000 active; AID 1865; further: nearly all actives have a fitted effect of over 60% in size
#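 In this reporter-derepression format, murine cells bearing a silenced integrated CMV-GFP locus incubate with test compound (30 h, 37 C), then are washed and imaged; fluorescent objects of 20–120 um count as induced cells.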
# Numbers stand for hits; – = inactive; ? = inconclusive; · = no result shown; [ ] = remark or other dose. Rows were chosen to be rich in hits. Some 8.1% of all compounds tested hit in one or more screens of this group. Unless noted, the call rests on the fitted dose curve; in most records, active means well fitted curve in the direction sought with a large enough effect; inconclusive means small, poorly fitted or top-dose-only effect, or another doubt; inactive means no such curve, though single readings can be large; an effect the other way counts as inactive or inconclusive.
SMILES,RORg inh,PINK1 expr mod,ClpP mod,Sfp inh,Gal4-VP16 FLuc,Epigenetic derep
CC(C)CN(CC(C)C)c1ccc(/C=C/c2ccnc3ccccc23)cc1,·,–,–,·,·,·
Cn1c(COc2ccccc2)nnc1SCCSc1nnc(COc2ccccc2)n1C,–,–,–,–,–,–
COc1ccc(Cn2nnnc2CN(Cc2cc3cc(C)ccc3[nH]c2=O)C2CCCC2)cc1,–,·,–,20µM,?,–
O=C(NNC(=O)[C@@H]1CCCC[C@@H]1C(=O)O)Nc1ccccc1,–,–,–,–,–,–
Cc1ccc2[nH]c(=O)c(CN(Cc3ccccc3)Cc3nnnn3C3CCCC3)cc2c1,–,–,–,40µM,–,–
COc1ccccc1-c1nnc(NC(=O)c2ccc(S(=O)(=O)N3CCCC3)cc2)o1,0.71µM,–,–,–,0.89µM,·
O=C1CSC(=Nc2ccc(O)cc2)N1,–,–,–,–,–,·
Clc1ccc(SCc2cc(N3CCOCC3)nc(-c3ccccn3)n2)cc1,0.56µM,–,·,–,4.5µM,–
Cc1ccccc1NC(=S)NC(=O)c1cc(-c2ccccc2)nc2ccccc12,1.78µM,–,–,–,3.98µM,–
Cn1c(N)c(S(=O)(=O)c2ccc(Br)cc2)c2nc3ccccc3nc21,–,–,14µM,–,?,–
CCCCCn1c(=O)[nH]c2cc(C(=O)N3CCN(c4cc(Cl)ccc4C)CC3)ccc2c1=O,·,–,–,·,·,–
O=S1(=O)CCO[C@H]2CCCC[C@@H]2N1Cc1ccccc1F,·,·,–,·,·,·
O=c1[nH]c(CCl)nc2cc(-c3ccc(F)cc3)sc12,12.6µM,–,–,–,?,·
COc1cc(Nc2nc(SCc3ccc(Cl)cc3)nc3ccccc23)cc(OC)c1,·,–,35µM,·,·,–
Cc1ccc(N(Cc2cccs2)C(=O)c2ccccc2)cc1,·,–,–,·,·,–
CC(C)CC(=O)n1nc(-c2ccco2)nc1NCc1ccc(Cl)cc1,·,–,–,·,·,–
Cc1cc(C)c(-c2cc(C(F)(F)F)no2)c(=O)[nH]1,–,–,18µM,–,–,–
CC12COC3(C(=O)Nc4ccc(Cl)cc4)CC1CCC32C (stereo not drawn),–,?,–,–,–,–
CC(=O)c1cccc(NC(=O)c2cc3sc(Cl)cc3n2C)c1,·,–,–,·,·,–
COc1ccc(-n2c(=O)c3c4c(sc3n(Cc3cc(C)ccc3C)c2=O)CN(C(C)=O)CC4)c(OC)c1,·,–,–,·,·,–
Cc1nnc(C)c2c(C)n(-c3cccc4cccnc34)c(C)c12,–,·,·,–,–,–
CN(C)c1ccc(-c2nc3ccccc3c(=O)[nH]2)cc1,5.6µM,–,?,–,?,–
Cc1cccc(CN2CCN(CC(=O)O)C2=O)c1,–,–,–,89µM,–,–
Cc1sc2nc(-c3cccnc3)[nH]c(=O)c2c1-c1ccccc1,–,–,·,45µM,–,–
COc1ccc(C=NNC(=O)NN=Cc2ccc(OC)c(OC)c2)cc1OC,·,–,·,·,·,·
SMILES,RORg inh,PINK1 expr mod,ClpP mod,Sfp inh,Gal4-VP16 FLuc,Epigenetic derep
Cc1cccc(NC(=S)/N=C(\N)Nc2nc(C)c3ccc(C)cc3n2)c1,1µM,–,–,–,3.5µM,–
Cc1cc(Cl)ccc1NC(=S)NCc1ccc(F)cc1,6.31µM,–,–,–,7.08µM,·
COc1cc2c(NC3CCN(C)CC3)nc(N3CCCCC3)nc2cc1OCCOCCN1CCCC1,·,–,–,·,·,·
O=C(O)Cn1cc(C(=S)N2CCCCC2)c2ccccc21,–,–,–,22µM,–,–
CCN(CC)c1ccc(/C=N/NC(=O)Cc2cccs2)c(O)c1,0.18µM,–,28µM,–,0.56µM,–
COC(=O)c1ccc(NC(=O)Nc2ccc([N+](=O)[O-])cc2)cc1,?,35.5µM,–,–,–,·
CCCCCC1CCC(c2n[nH]c(=S)n2C)CC1 (stereo not drawn),?,–,·,–,4µM,–
COc1ccc(S(=O)(=O)Nc2cccnc2)c(C)c1C,–,–,·,–,–,·
Cc1cc2nc3c(=O)[nH]c(=S)[nH]c3nc2cc1NC(=O)C(F)(F)F,–,–,–,79.4µM,–,·
COC(=O)[C@H](CCSC)NC(=O)c1ccc(NC[C@@H](N)CS)cc1-c1ccccc1,–,·,·,?,–,·
CCOc1ccccc1CNC(=O)C1CCN(c2nn3cc(-c4ccc(F)cc4)nc3s2)CC1,·,–,–,·,·,–
CCOC(=O)c1sc(=S)n(C)c1NC(=O)c1ccccc1Cl,–,–,?,17.8µM,–,–
Cc1cccc(/C=N/Nc2ccc3ccccc3n2)c1,2.8µM,–,–,–,6.3µM,–
N#CC1=C2SCC(O)(c3ccccc3)N2C(=O)CC1c1ccccc1F (stereo not drawn),–,–,–,50µM,–,–
CC12C=C(/C=C/C=C/c3ccco3)C(C)(C1)C(/C=C/c1ccco1)CC2=O (stereo not drawn),–[10 µM],·,·,–,–[10 µM],–[10.1 µM]
Cc1cc(C)c(OCCCCCn2ccnc2)c(C)c1,11.2µM,–,–,–,14.1µM,·
CCn1c(N)c(C(=O)NCc2ccc3c(c2)OCO3)sc1=S,–,–,–,45µM,–,–
CN(C)c1ccc(C2NC(=O)c3ccccc3N2)cc1 (stereo not drawn),–,–,–,–,–,·
Fc1ccc(-[n+]2nc(Nc3ccccc3)sc2-c2cccc(Cl)c2Cl)cc1,8.91µM,–,–,–,?,·
CC1=C(C)/C(=N\OS(=O)(=O)c2ccccc2)C=CC1=O,2.5µM,–,–,40µM,2.5µM,–
Cc1cc(C)c(S(=O)(=O)Nc2cccc3cccnc23)c(C)c1,0.0891µM,–,·,–,0.316µM,·
Cc1cc(O)c(/C=N/Nc2ccccc2)c(=O)o1,?,–,–,18µM,–,–
COC(=O)c1cc(Cl)c(NC(=O)/C=C/c2ccc(OC)c(OC)c2)cc1OC,–,–,28µM,–,–[0.365 µM],–
O=C(c1ccco1)N1CCN(c2ccc([N+](=O)[O-])cc2Cl)CC1,–,–,–,–,–,–
COc1ccc(C(=O)Nc2ccccc2-c2nc3ccccc3s2)cc1OC,·,–,–,·,·,–
CCN(CC)c1ccc(/C=N/n2c(-c3ccccc3Br)n[nH]c2=S)cc1,1µM,–,–,?,–,–
O=S1(=O)N=C(Nc2cccc(C(F)(F)F)c2)c2ccccc21,·,–,–,·,·,–

# High-throughput results from PubChem BioAssay.
